Bioassay records as filed in PubChem.
HTT cytoprotect: protects HTT-Q103 PC12 cells, measured by ATP | PC12 HTT-Q103 induced, cytoprotection, ATP luminescence, 40 h | Potency, µM (series often up to 56.4 µM), actives largely listed as activators | hit rate 0.14% among 230,000 | AID 1471; note: nearly all actives have a fitted effect of over 45% in size
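Compounds were screened for protection of PC12 cells against cell death after tebufenozide induction (100 nM final) of mutant Huntingtin exon 1 (Q103) fused to GFP.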
CBFb-RUNX1 inh: blocks binding between human CBF-beta and RUNX1. AlphaScreen CBFb-His/RUNX1-biotin binding, biochemical. 230,000 tested, under 10 active. Potency, µM (doses to about 59.8 µM), hits mostly inhibitors
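Proteins preincubated together for 20 min at RT before compound addition; 15 min later, nickel and streptavidin beads were added and left 90 min prior to AlphaScreen measurement.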
ALDH1A1 inh: ALDH1A1 (human) enzyme inhibition | P00352 | Purified ALDH1A1, NADH fluorescence, propionaldehyde substrate | Potency, µM (doses to about 75.3 µM), hits mostly inhibitors | hit rate 7.3% among 220,000 | AID 1030; active = well fitted inhibition curve with a large enough effect, not every such curve was filed as active; inconclusive = small, poorly fitted or top-dose-only effect, or another doubt; inactive = no such curve, though single readings can be large or run the other way
Target sequence (P00352 whole entry, looked up): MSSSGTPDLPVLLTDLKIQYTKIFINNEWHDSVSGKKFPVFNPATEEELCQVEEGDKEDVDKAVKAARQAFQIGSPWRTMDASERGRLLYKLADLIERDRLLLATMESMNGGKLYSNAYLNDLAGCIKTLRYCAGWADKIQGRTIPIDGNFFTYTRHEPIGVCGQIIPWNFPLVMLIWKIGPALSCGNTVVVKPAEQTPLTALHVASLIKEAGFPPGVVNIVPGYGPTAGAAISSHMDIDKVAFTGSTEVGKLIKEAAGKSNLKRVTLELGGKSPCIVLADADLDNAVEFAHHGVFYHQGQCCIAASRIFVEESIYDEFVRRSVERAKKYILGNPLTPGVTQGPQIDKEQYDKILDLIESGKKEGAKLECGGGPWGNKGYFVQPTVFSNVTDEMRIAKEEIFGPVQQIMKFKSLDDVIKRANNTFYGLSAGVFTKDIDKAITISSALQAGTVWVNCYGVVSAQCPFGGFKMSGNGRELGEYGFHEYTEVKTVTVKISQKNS
HttQ103 aggreg: reduces HttQ103-GFP aggregates in PC12 cells | PC12 HttQ103-GFP aggregates, Acumen cytometry, 40 h | Potency, µM (titrated, usually from 46.1 µM), most hits filed as inhibitors | hit rate 1.1% among 220,000 | AID 1688; note: nearly all actives have a fitted effect of over 60% in size
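Using laser scanning cytometry, GFP-positive aggregates were counted after lysis of PC12 cells induced with 100 nM tebufenozide to express HTT exon 1 Q103–GFP. Compounds were tested in titration.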
HPGD inh: HPGD (human) dehydrogenase inhibition | P15428 | purified HPGD, NADH fluorescence kinetic, PGE2 substrate | Potency, µM, hits mostly inhibitors | hit rate 4.3% among 150,000 | AID 894; active = well fitted inhibition curve with a large enough effect, not every such curve was filed as active; inconclusive = small, poorly fitted or top-dose-only effect, or another doubt; inactive = no such curve, though single readings can be large or run the other way
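NADH formation kinetics: reaction with 30 uM PGE2 and 1 mM NAD+ (final), 20 nM enzyme, Tris-HCl pH 8 with Tween 20, after 15 min compound preincubation at room temperature. Fluorescence change, last versus first of five reads.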
PNC inhibitor: inhibitors of perinucleolar compartment assembly; PC3M PTB-GFP, PNC prevalence imaging, 16 h; hits give low values; activity change (PNC), negative = inhibition, % at 10 µM; hit rate 3.1% among 140,000;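 active = readout at or below -70, meaning at least 70% loss of cells showing the perinucleolar compartment, a nuclear body marking cancer cells; inconclusive = readout between -30 and a set limit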
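PC3M cells stably expressing PTB-GFP, 750–1000 cells/well, treated 16 h at 37 °C with compound (23 nl of library stock), in duplicate. After paraformaldehyde fixation and Hoechst stain, imaged at 20x; PNC prevalence scored by image analysis.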
A number is an active result; n = inactive; u = inconclusive; x = no result shown; [ ] = remark or other dose. Sampled rows, rich in hits. Any-hit rate of the full collection: about 11%. Unless noted, calls come from the whole dose curve; as a rule, active = well fitted curve in the direction sought with a large enough effect; inconclusive = small, poorly fitted or top-dose-only effect, or another doubt; inactive = no such curve, though single readings can be large; an effect the other way counts as inactive or inconclusive.

SMILES	HTT cytoprotect	CBFb-RUNX1 inh	ALDH1A1 inh	HttQ103 aggreg	HPGD inh	PNC inhibitor
Cc1n[nH]c(C)c1C(=O)CC1(O)C(=O)N(Cc2ccccc2)c2ccc(Br)cc21 (configuration not stated)	n	n	10µM	n	n	u
COc1ccc(Cl)cc1NC(=O)C1CCCN(S(=O)(=O)c2cccc3nonc23)C1 (configuration not stated)	n[10 µM]	n	n	n	n	-100
Cc1nnc(NC(=O)CC(CN(C)S(=O)(=O)c2ccccc2)c2ccccc2)s1 (configuration not stated)	n	n	u	n	n	u
O=C(C1CCC(CNS(=O)(=O)c2cccs2)CC1)N1CCCCC1 (configuration not stated)	n	n	u	n	3.2µM	u
Fc1ccccc1CSc1nnc(-c2cccs2)o1	n[10 µM]	n	n	n	28µM	n
O=C(NCc1ccccc1Cl)c1ccc2c(=O)n(CCCN3CCCC3=O)c(=S)[nH]c2c1	n	n	0.63µM	n	n	n
CN(C)CCC(=O)c1ccc2c(c1)OCO2	n	n	0.022µM	n[9.22 µM]	n	n
NCCSc1nc2ccccc2s1	n[10 µM]	x	n[13.5 µM]	x	n	x
COC(=O)C1=C[C@@H](C(=O)OC)C2C3=C(C(=O)[C@@]2(C)NC(=O)c2ccccc2)[C@H](C)[C@@H]2C(=O)NC(=O)[C@@H]2[C@@H]3C1 (some centres not stated)	x	n	x	x	x	x
Cc1ccc(S(=O)(=O)Nc2ccc(-c3cn4ccc(C)cc4n3)cc2)cc1	n[10 µM]	n	n	n	x	u
CN(C)c1cc(-c2cccc(NS(C)(=O)=O)c2)ncn1	n	x	u	x	x	x
CC(C)n1c(-c2ccc(C(C)(C)C)cc2)n[nH]c1=S	n	n	u	8.9µM	n	n
C=CCn1c(SCn2nnc3ccccc3c2=O)nnc1-c1ccc(F)cc1	n[10 µM]	n	n	n	n	n
O=C(NC1CCCCC1)C(c1cccnc1)N(C(=O)CCl)c1ccc(F)cc1 (configuration not stated)	n[10 µM]	n	n	6.3µM	n	n
CC(C)=C1C(=O)NN(c2cccc(Cl)c2)C1=O	n[10 µM]	n	n	n	7.94µM	n
CCCCNC(=O)Cc1c(O)c2ccccc2[nH]c1=O	n	n	u	n	n	-111.7
O=c1c(O)c(-c2ccccc2)oc2cc(O)ccc12	x	x	n	x	n	x
CC(=O)OCC(=O)Nc1ccc(Br)c(C)c1	n[10 µM]	n	n	n	x	x
Cc1ccc(C(=O)c2ccc(N3CCOCC3)c(F)c2)cc1	n[1.9 µM]	n	u	n	28µM	n
COCCNCC(=O)Nc1ccc(C)c(S(=O)(=O)N2CCCCC2)c1	n	n	n	n	x	x
COCCNC(=O)c1ccc(N(C)S(=O)(=O)c2ccc(OC)c(OC)c2)cc1	n[0.074 µM]	n	n	n	6.31µM	n
COC(=O)[C@@]1(Cc2ccccc2)[C@H]2c3cc(C(=O)N(C)C)n(Cc4ccsc4Br)c3C[C@H]2CN1C(=O)c1ccccc1	u	n	n	x	n	x
Oc1ccc(-c2cn3c(n2)SCC3)cc1O	n[10 µM]	u	6.31µM	n	2.24µM	n
CC(=O)c1ccc(Oc2ncnc3sccc23)c(CN2CCOCC2)c1	n[10 µM]	n	u	n	25µM	n
Cc1nc2c(-c3ccccc3)c(C)[nH]n2c(=O)c1Cc1ccccc1	n	n	n	u	x	x
O=S(=O)(Nc1ccc2c(c1)nc1n2CCOC1)c1ccc(Cl)cc1	n	n	n	n	n	n
CCC1(CC)C(=O)C2=C3C1[C@H](C(=O)OC)CC(C(=O)OC)C[C@H]3[C@H]1C(=O)N(C)C(=O)[C@H]1[C@H]2C (some centres not stated)	x	n	x	x	x	x
Cc1ccc(F)cc1-c1ccc(C(=O)N=C(N)N)o1	x	n	x	x	x	x
COc1ccccc1NS(=O)(=O)c1ccc(OC)c(OC)c1	n[10 µM]	n	n	n	n	n
